# Records with an inconclusive call do not appear. Active and inactive are the calls of the source. Calls follow the shape of the dose curve; as a rule, active = well fitted activation curve with a large enough effect; inconclusive = small, poorly fitted or top-dose-only effect; inactive = flat fitted curve, though single readings scatter.
# Test: qHTS for Inhibitors of Cell Surface uPA Generation: FP59 Counterscreen for Cherry-picked Compounds; also: 0% is about no effect
# Conditions: FP59 anthrax toxin cytotoxicity counterscreen, cells; series mostly up to 115 µM; activity (protection from FP59): at the top concentration
row,Compound,activity (protection from FP59)
1,O=C1CCCc2ccccc2N1Cc1ccc(F)cc1,-1.29% (inactive)
2,O=C(CCS(=O)(=O)c1ccc2c(c1)NC(=O)CS2)NCc1cccs1,-0.809% (inactive)
3,O=C1N[C@@H](Cc2c[nH]c3ccccc23)C(=O)N[C@H]1Cc1ccccc1,-1.34% (inactive)
4,CCCCn1c(C2CCCCC2)nc2cc3[nH]c(=O)c(C(C)C)nc3cc21,-1.59% (inactive)
5,COc1ccc([C@H]2[C@H](C(=O)OC(C)(C)C)N3N=Cc4ccccc4C3C23C(=O)c2ccccc2C3=O)cc1OC (stereo not given in full),5.17% (inactive)
6,O=[N+]([O-])c1ccccc1C=NNC(=S)NN=Cc1ccccc1[N+](=O)[O-],-0.537% (inactive)
7,COc1ccc(CCNC(=O)COC(=O)CNS(=O)(=O)c2ccc(SC)c([N+](=O)[O-])c2)cc1,-1.44% (inactive)
8,Cc1ccccc1-c1nnc(SCC(=O)NCC2CCCO2)o1 (stereo not given),-1.41% (inactive)
9,Cc1cnc(CNC(=O)C2CCC(=O)N(CCc3cccc(F)c3)C2)[nH]1 (stereo not given),-1.19% (inactive)
10,O=C(CCc1ccccc1)NNC(=O)c1cccc(F)c1,-1.48% (inactive)
11,COCc1cc(C)nc2sc(C(=O)Nc3nccs3)c(N)c12,-0.377% (inactive)
12,CC(=O)Oc1ccc(OC(C)=O)c(SCCCCCCl)c1,-1.46% (inactive)
13,Cc1ccnc(NS(=O)(=O)c2ccc(NC(=O)C3C4C=CC(C4)C3C(=O)O)cc2)n1 (stereo not given),-0.562% (inactive)
14,C=C(C(=O)O)C1CCC2(C)CCCC(C)(O)C2C1 (stereo not given),-1.31% (inactive)
15,O=C(COC(=O)c1ccc2ncsc2c1)NCc1cccc(Cl)c1,-1.35% (inactive)
16,CC(=O)NC(=S)Nc1ccc([N+](=O)[O-])cc1C,-1.26% (inactive)
17,CC(C)(O)C#Cc1ccc(C(=O)N2CCCC(CCC(=O)NCc3ccccc3F)C2)cc1 (stereo not given),-1.3% (inactive)
18,NC(=O)c1cc2c3ccccc3ccn2c1-c1ccccc1,-1.18% (inactive)
19,O=S(=O)(/N=C(/c1ccccc1)N1CCOCC1)c1ccc(F)cc1F,-1.28% (inactive)
20,CC[C@]1(C(=O)OC)[C@H]2C(=O)N(C)C(=O)[C@H]2[C@H]2CN(C)C(=NC3CCCCC3)N21,0.0361% (inactive)

row,Compound,activity (protection from FP59)
1,CC1(C(=O)OCC(=O)Nc2ccc(Cl)cn2)CC1(Cl)Cl (stereo not given),-0.887% (inactive)
2,COc1ccc(NS(=O)(=O)c2c(C)n(C)c(=O)n(C)c2=O)cc1OC,-1.51% (inactive)
3,CN(CC(=O)NCc1ccco1)CC(=O)Nc1c(Cl)cccc1Cl,-1.26% (inactive)
4,CC(C)CNC(=O)COC(=O)CCC(=O)c1cccs1,-1.36% (inactive)
5,CCOC(=O)N1CCc2c(sc3nc4n(c(=O)c23)N=C(C)CS4)C1,-1.34% (inactive)
6,O=C1[C@H]2[C@@H](c3ccc(F)cc3)N3C(=O)N(c4cccc(Br)c4)C(=O)[C@@]3(Cc3ccc(Cl)cc3)[C@H]2C(=O)N1C1CCCCC1,-0.57% (inactive)
7,CN1CC[C@]23c4ccccc4N[C@H]1[C@]21CCN(C)[C@H]3Nc2ccccc21,-1.45% (inactive)
8,Cc1cccc(CNc2ccc(C(CC(N)=O)NC(=O)c3cccc(Br)c3)cc2[N+](=O)[O-])c1 (stereo not given),-1.01% (inactive)
9,C/C=C(/C(=C/C)c1ccc(O)cc1)c1ccc(O)cc1,-1.04% (inactive)
10,O=C(Nc1c(C(=O)O)oc2ccc(Br)cc12)c1ccccc1,-0.512% (inactive)
11,Cc1cnc(CNC(=O)CC2C(=O)NCCN2Cc2ccccc2C(F)(F)F)cn1 (stereo not given),-1.1% (inactive)
12,COc1ccc(N2CCN(C(=O)COc3ccc4c(C)c(C)c(=O)oc4c3C)CC2)cc1,-1.36% (inactive)
13,CC(C)(C)NC(=O)C(c1cccs1)N(C(=O)c1csnn1)c1ccccc1F (stereo not given),-1.19% (inactive)
14,O=C(c1cc(COc2c(F)cccc2F)on1)N1CCc2ccccc2C1,-0.72% (inactive)
15,C[n+]1c2cc(N)ccc2cc2ccc(N)cc21,-1.59% (inactive)
16,CCN(CC)c1c([N+](=O)[O-])c(=O)sc2ccccc12,-1.13% (inactive)
17,O=C(Nc1ccc(S(=O)(=O)N2CCOCC2)cc1)c1cc(-c2ccccc2O)n[nH]1,-1.42% (inactive)
18,Cc1ccc(CN2CCN(Cc3cc4ccccc4o3)CC2CCO)cc1 (stereo not given),-0.771% (inactive)
19,CCOc1ccc(-c2n[nH]c(=S)n2Cc2ccccc2)cc1,-0.708% (inactive)
20,Cc1nc(NC(=O)COC(=O)CCc2ccccc2)c(Cl)cc1Cl,-0.548% (inactive)
